# Hits are enriched below; roughly 3.1% of the tested compounds scored in any of these assays.
# MEKK3 PB1 HTS: raises or lowers MEK5 binding to the human MEKK3 PB1 domain | Q99759 | bead-based flow cytometry, Alexa488-MEK5 binding to MEKK3; actives lie on both sides; 0 = blocked by unlabeled MEK5, 100 = vehicle | binding response (% of control), % at 10 µM | actives 1.4% (n = 290,000) | AID 1529;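 active means binding response more than 3 SD above or below the average of its plate-row segment, actives on both sides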;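 further: Alexa488 bead fluorescence after subtracting the streptavidin-only scavenger bead signal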
# UBC13 inh: blocks human UBC13 polyubiquitin chain formation; P61088; TR-FRET; inhibition, % at 20 µM; actives 0.47% (n = 330,000); AID 485273; in the data active means inhibition above about 45%, passing the limit was not always enough
# MEKK2wt PB1 HTS: raises or lowers MEK5 binding to wildtype human MEKK2 PB1 domain. Q9Y2U5. bead flow cytometry, Alexa488-MEK5 binding to MEKK2 WT; actives lie on both sides. binding response (% of control), % at 10 µM. actives 1.1% (n = 290,000). AID 1531; in the data active means binding response below about 67% or above about 130%
# MEKK2mut PB1 HTS: signal of MEK5 binding to mutant human MEKK2 PB1 domain; bead flow cytometry, Alexa488-MEK5 binding to MEKK2 mutant; percent response, % at 10 µM; actives 0.35% (n = 290,000); AID 1530; in the data active means percent response above about 24%, passing the limit was not always enough
# PREPL inh: inhibits the human prolyl oligopeptidase-like enzyme; Q4J6C6; recombinant PREPL, fluorescence polarization activity-based probe; inhibition, % at 5.96 µM; actives 0.68% (n = 320,000); in the data active means inhibition above about 43%;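 further: 0% = enzyme with DMSO and 100% = wells lacking enzyme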
# ATG4B inhibitor: blocks human ATG4B protease cleavage of LC3 substrate; Q9Y4P1; ATG4B cleavage of LC3-PLA2, NBD-HPC fluorescence, 1 h; inhibition, % at 8.33 µM; actives 0.51% (n = 340,000); AID 504462; in the data active means inhibition above about 40%
# Target sequence (Q9Y4P1 whole entry, looked up): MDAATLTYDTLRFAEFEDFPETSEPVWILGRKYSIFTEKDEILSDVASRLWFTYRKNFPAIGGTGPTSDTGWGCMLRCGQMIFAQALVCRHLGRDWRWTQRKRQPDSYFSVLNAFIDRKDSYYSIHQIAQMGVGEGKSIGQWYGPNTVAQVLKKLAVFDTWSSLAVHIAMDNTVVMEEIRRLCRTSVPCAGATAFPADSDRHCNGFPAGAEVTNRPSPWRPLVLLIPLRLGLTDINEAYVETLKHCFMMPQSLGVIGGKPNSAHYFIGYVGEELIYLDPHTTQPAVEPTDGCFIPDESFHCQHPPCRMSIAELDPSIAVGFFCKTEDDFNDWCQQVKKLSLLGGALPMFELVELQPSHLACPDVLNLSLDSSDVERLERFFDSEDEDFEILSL
# MEKK2wt confirm: raises or lowers MEK5 binding to wildtype human MEKK2, retest; shares compounds with MEKK3 PB1 HTS; bead flow cytometry, Alexa488-MEK5 binding to MEKK2 WT; actives lie on both sides; binding response (% of control), % at 10 µM; actives 2.4% (n = 5,900); AID 1892; in the data active means binding response below about 16% or above about 210%; inactive means in between
# MEKK2mut-MEK5: signal of MEK5 binding to mutant human MEKK2, retest | shares compounds with MEKK3 PB1 HTS | bead flow cytometry, Alexa488-MEK5 binding to MEKK2 mutant | percent response, % at 10 µM | actives 2% (n = 5,900) | AID 1893; in the data active means percent response mostly above about 71%, no sharp cut-off; inactive means mostly below about 38%;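 further: higher means compound restores mutant binding toward wildtype level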
# MEKK3-MEK5 inh: MEKK3-MEK5 PB1 inhibition, single concentration confirmation; AID 1894; binding response (% of control), % at 10 µM; shares compounds with MEKK3 PB1 HTS; actives 1.8% (n = 5,900); bead flow cytometry, Alexa488-MEK5 binding to MEKK3; active compounds read low;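 active means binding response below 72% of control, or above a set upper limit, though filed actives all read lower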;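 further: 100% = DMSO only wells and 0% = binding blocked by excess unlabeled MEK5; lower values mean stronger disruption of MEK5 binding to MEKK3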
# Numbers without * were called inactive; . = no result given; ! = a repeat was not active; [ ] = dose if it differs, or a comment.
SMILES,MEKK3 PB1 HTS,UBC13 inh,MEKK2wt PB1 HTS,MEKK2mut PB1 HTS,PREPL inh,ATG4B inhibitor,MEKK2wt confirm,MEKK2mut-MEK5,MEKK3-MEK5 inh
COc1ccc(C)cc1NC(=O)c1ccc(NS(=O)(=O)c2cccc3cccnc23)cc1,131*,-6,111,26,-6,-13,97,-1,102
COC(=O)c1ccc(Nc2c([N+](=O)[O-])c(=O)oc3ccccc23)cc1,103,-7,104,7,16,-2,.,.,.
CN1CCN(C(=O)c2ccccc2NC(=O)CCN2C(=O)c3ccccc3C2=O)CC1,100,5,104,1,3,-8,.,.,.
O=C(NCCCN1CCCC1=O)c1cc(-c2cccnc2)nc2ccc(Cl)cc12,70*[inhibitor],-3,78,-15,-5,5,79,-15,73
CCOC(=O)c1c(CSc2ccccc2)n(C)c2cc(Br)c(OC)c(O)c12,111,-6,104,9,-1,-3,.,.,.
COc1cc(CN2CCN(C(c3ccccc3)c3ccccc3)CC2)cc(OC)c1OC,104,9,119,9,20,-1,.,.,.
COc1ccc(CCC(=O)Nc2ccc(-c3noc(-c4ccc(OC)c(OC)c4)n3)cc2)cc1,124*,-5,123,6,-8,-12,111,3,106
O=C(NCc1ccc(N2CCCC2=O)cc1)Nc1cccc2ccccc12,1.0*[inhibitor],6,-1.0*[inhibitor],-9,11,-5,101,1,103
CNC(=O)C(C)Sc1ccc(S(=O)(=O)N2CCOCC2)cn1 (stereo unspecified),.,7,.,.,11,-7,.,.,.
Cc1ccc(Oc2ccc(C=O)cn2)cc1,95,-11,93,-7,20,-1,.,.,.
C=C(C)C(=O)Nc1cccc(C2=NOC3(C2)C[C@@H](C(N)=O)N(C(=O)/C=C/C=C/C)C3)c1 (stereo partly specified),68*[inhibitor],-136,70,-37,-12,-12,90,-46,86
N=C1C=CC=C2C1=NC1(CCCCC1)N2O,2.0*[inhibitor],-74,2.0*[inhibitor],-21,14,12,84,-6,87
OCCNCc1cc(Br)ccc1OCc1ccc(Cl)cc1Cl,110,.,145*,35*,.,3,127,17,105
CN1CCN(c2ncccc2S(=O)(=O)N2CCCCC2)CC1,1.0*[inhibitor],2,1.0*[inhibitor],-2,-4,8,98,-3,101
c1ccc(CN2CCC(Nc3ncnc4sccc34)CC2)cc1,105,22,129,51*,6,-6,125,12,103
COc1ccc(-c2cnnc(N/N=C/c3ccc(O)cc3)n2)cc1,128*,-22,117,0,3,6,102,3,100
CCOC(=O)c1ccc(NC(=O)COc2ccccc2CNCCc2ccccc2)cc1,102,44,206*,39,-52,4,175,42,105
CCOC(=O)c1sc(N)c(C#N)c1CSc1nnc(C2CCCCC2)n1N,0.0*[inhibitor],-3,-1.0*[inhibitor],-20,17,-3,98,2,103
CC(C)(C)NC(=O)NC(=O)C[n+]1ccc(Cc2ccc([N+](=O)[O-])cc2)cc1,94,10,106,5,12,-4,.,.,.
O=C(N/N=C/c1cccnc1)C1CC1(c1ccccc1)c1ccccc1 (stereo unspecified),97,0,95,-4,0,-8,.,.,.
COc1ccc(C(CCN2CCOCC2)c2c(OC)cc(OC)c3c(-c4ccccc4)cc(=O)oc23)cc1 (stereo unspecified),.,.,.,.,.,-1,.,.,.

# Screening results (PubChem)
